In PubChem BioAssay (EPA / NIEHS):
Results filed as inconclusive are left out. Active and inactive are the calls of the source. Rule for the calls: active = hit-call score of the fitted dose curve at least 0.9, where 1 is the maximum; inconclusive = response in the unintended direction; inactive = score below 0.9.

assay: Tanguay_ZF_120hpf_AXIS_legacy: (Legacy) Oregon State University Tanguay Lab 120 Hour Post-fertilization zebrafish Assay for Body Axis Malformation (AID 2283635);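 for AC50: potency for an increased fraction of larvae scored with body axis malformation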
In short: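 Dechorionated wild-type Tropical 5D zebrafish embryos, one per well, statically exposed from 6 hpf to 120 hpf at 28C in 0.64% DMSO final. Body axis malformation scored present/absent by brightfield microscopy at 120 hpf; dead embryos excluded.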

| Compound | outcome | AC50 |
| --- | --- | --- |
| C[N+]1(C)CCCCC1 | inactive |  |
| O=[N+]([O-])c1cc(C(F)(F)F)c(Cl)c([N+](=O)[O-])c1Nc1ncc(C(F)(F)F)cc1Cl | inactive |  |
| CCCOCC(=Nc1ccc(Cl)cc1C(F)(F)F)n1ccnc1 | inactive |  |
| CCOC(=O)COc1cc(-c2nn(C)c(OC(F)F)c2Cl)c(F)cc1Cl | inactive |  |
| CCOP(=O)(SC(C)CC)N1CCSC1=O (stereo not given) | inactive |  |
| CC(COc1ccc(Oc2ccccc2)cc1)Oc1ccccn1 (stereo not given) | inactive |  |
| CN(C)[C@@H]1C(=O)C(C(N)=O)=C(O)[C@@]2(O)C(=O)C3=C(O)c4c(O)cccc4[C@@](C)(O)[C@H]3[C@H](O)[C@@H]12 | inactive |  |
| COc1cccc(C(=O)NN(C(=O)c2cc(C)cc(C)c2)C(C)(C)C)c1C | inactive |  |
| CCC(=NOC/C=C/Cl)C1=C(O)CC(C2CCOCC2)CC1=O (stereo not given) | inactive |  |
| CCOP(=S)(OCC)OC(Cl)C(Cl)(Cl)Cl (stereo not given) | inactive |  |
| CC1=NNC(=O)N(/N=C/c2cccnc2)C1 | inactive |  |
| Cc1ccn2nc(S(=O)(=O)Nc3c(F)cccc3F)nc2n1 | inactive |  |
| Nc1c(Cl)cc([N+](=O)[O-])cc1Cl |  | 40.4 µM (active) |
| CCCSP(=O)(OCC)Oc1ccc(Br)cc1Cl (stereo not given) | inactive |  |
| CCOP(=O)(OCC)Oc1cc(C)nc(C(C)C)n1 | inactive |  |
| COc1ccc(C(=CC(=O)N2CCOCC2)c2ccc(Cl)cc2)cc1OC |  | 9.11 µM (active) |
| CNC(=O)ON=C(C)SC |  | 10.1 µM (active) |

| Compound | outcome | AC50 |
| --- | --- | --- |
| CCCSP(=O)(OCC)SCCC | inactive |  |
| COP(=O)(OC)OC(Br)C(Cl)(Cl)Br (stereo not given) | inactive |  |
| CCc1cnc(C2=NC(C)(C(C)C)C(=O)N2)c(C(=O)O)c1 (stereo not given) | inactive |  |
| Cc1nn(-c2cc(NS(C)(=O)=O)c(Cl)cc2Cl)c(=O)n1C(F)F | inactive |  |
| C#CC(C)(C)NC(=O)c1cc(Cl)cc(Cl)c1 | inactive |  |
| CC(C1CC1)C(O)(Cn1cncn1)c1ccc(Cl)cc1 (stereo not given) |  | 24.8 µM (active) |
| CCCCOC(=O)[C@@H](C)Oc1ccc(Oc2ccc(C#N)cc2F)cc1 | inactive |  |
| COP(=O)(NC(C)=O)SC (stereo not given) | inactive |  |
| CCOP(=S)(OCC)Oc1ccc([N+](=O)[O-])cc1 | inactive |  |
| CCc1cccc(CC)c1N(COC)C(=O)CCl | inactive |  |
| CNc1cnn(-c2cccc(C(F)(F)F)c2)c(=O)c1Cl | inactive |  |
| CCOP(=S)(Oc1cnc(C(C)(C)C)nc1)OC(C)C (stereo not given) | inactive |  |
| CSc1nc(NC(C)C)nc(NC(C)C)n1 | inactive |  |
| CN1COCN(Cc2cnc(Cl)s2)C1=N[N+](=O)[O-] | inactive |  |
| O=C(O)c1cc(Oc2ccc(C(F)(F)F)cc2Cl)ccc1[N+](=O)[O-] | inactive |  |
| C=C(C)[C@H]1Cc2c(ccc3c2O[C@@H]2COc4cc(OC)c(OC)cc4[C@@H]2C3=O)O1 | inactive |  |
| CNC(=O)Oc1cccc2c1OC(C)(C)O2 | inactive |  |

assay: Tanguay_ZF_120hpf_EYE_legacy: (Legacy) Oregon State University Tanguay Lab 120 Hour Post-fertilization zebrafish Assay for Eye Malformation (AID 2283636);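 note: binary presence or absence of eye malformation scored by brightfield in 120 hpf larvae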
In short: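 Dechorionated Tropical 5D zebrafish embryos, one per well from 6 hpf, static exposure to 120 hpf at 28C, 0.64% DMSO. Eye malformation scored present/absent by brightfield; dead embryos not scored.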

| Compound | outcome | AC50 |
| --- | --- | --- |
| C[N+]1(C)CCCCC1 | inactive |  |
| CCOC(=O)COc1cc(-c2nn(C)c(OC(F)F)c2Cl)c(F)cc1Cl | inactive |  |
| CCOP(=O)(SC(C)CC)N1CCSC1=O (stereo not given) | inactive |  |
| CN(C)[C@@H]1C(=O)C(C(N)=O)=C(O)[C@@]2(O)C(=O)C3=C(O)c4c(O)cccc4[C@@](C)(O)[C@H]3[C@H](O)[C@@H]12 | inactive |  |
| COc1cccc(C(=O)NN(C(=O)c2cc(C)cc(C)c2)C(C)(C)C)c1C | inactive |  |
| CCC(=NOC/C=C/Cl)C1=C(O)CC(C2CCOCC2)CC1=O (stereo not given) | inactive |  |
| CCOP(=S)(OCC)OC(Cl)C(Cl)(Cl)Cl (stereo not given) | inactive |  |
| CC1=NNC(=O)N(/N=C/c2cccnc2)C1 | inactive |  |
| Cc1ccn2nc(S(=O)(=O)Nc3c(F)cccc3F)nc2n1 | inactive |  |
| Nc1c(Cl)cc([N+](=O)[O-])cc1Cl |  | 9.62 µM (active) |
| CCOP(=O)(OCC)Oc1cc(C)nc(C(C)C)n1 | inactive |  |
| COc1ccc(C(=CC(=O)N2CCOCC2)c2ccc(Cl)cc2)cc1OC |  | 16.4 µM (active) |
| CNC(=O)ON=C(C)SC | inactive |  |
| CCCSP(=O)(OCC)SCCC | inactive |  |
| COP(=O)(OC)OC(Br)C(Cl)(Cl)Br (stereo not given) | inactive |  |
| CCc1cnc(C2=NC(C)(C(C)C)C(=O)N2)c(C(=O)O)c1 (stereo not given) | inactive |  |

| Compound | outcome | AC50 |
| --- | --- | --- |
| Cc1nn(-c2cc(NS(C)(=O)=O)c(Cl)cc2Cl)c(=O)n1C(F)F | inactive |  |
| CC(C1CC1)C(O)(Cn1cncn1)c1ccc(Cl)cc1 (stereo not given) |  | 9.92 µM (active) |
| CCNc1nc(Cl)nc(NC(C)(C)C#N)n1 | inactive |  |
| CCCCOC(=O)[C@@H](C)Oc1ccc(Oc2ccc(C#N)cc2F)cc1 | inactive |  |
| COP(=O)(NC(C)=O)SC (stereo not given) | inactive |  |
| CCOP(=S)(OCC)Oc1ccc([N+](=O)[O-])cc1 | inactive |  |
| CCc1cccc(CC)c1N(COC)C(=O)CCl | inactive |  |
| CNc1cnn(-c2cccc(C(F)(F)F)c2)c(=O)c1Cl | inactive |  |
| CCOP(=S)(Oc1cnc(C(C)(C)C)nc1)OC(C)C (stereo not given) | inactive |  |
| CSc1nc(NC(C)C)nc(NC(C)C)n1 | inactive |  |
| CN1COCN(Cc2cnc(Cl)s2)C1=N[N+](=O)[O-] | inactive |  |
| O=C(O)c1cc(Oc2ccc(C(F)(F)F)cc2Cl)ccc1[N+](=O)[O-] | inactive |  |
| C=C(C)[C@H]1Cc2c(ccc3c2O[C@@H]2COc4cc(OC)c(OC)cc4[C@@H]2C3=O)O1 | inactive |  |
| CNC(=O)Oc1cccc2c1OC(C)(C)O2 | inactive |  |
| CCCOc1nn(C(=O)NS(=O)(=O)c2ccccc2C(=O)OC)c(=O)n1C | inactive |  |
